Measurements: PubChem BioAssay (NCATS)
Inconclusive results are not listed. Where a call stands in place of a potency, no number is given. The source made the active and inactive calls. Calls follow the shape of the dose curve; as a rule, active = well fitted inhibition curve with a large enough effect; inconclusive = small, poorly fitted or top-dose-only effect; inactive = no such curve, though single readings can be large or run the other way.

Target: RecQ-like DNA helicase BLM (Homo sapiens) (UniProt P54132)
Test: qHTS Validation Assay for Inhibitors of Bloom's syndrome helicase (BLM) (AID 2364)
Settings: BLM helicase DNA unwinding, fluorescence, in vitro; series mostly up to 57.1 µM
Text: Survival of cells and the faithful propagation of the genome depend on elaborate mechanisms of detecting and repairing DNA damage. Treatment of advanced cancer relies on radiation therapy or chemotherapy, which kill cancer cells by causing extensive DNA damage. It is often found, that cancer cells develop resistance to therapy through enhanced activity of DNA repair functions; this has led to an increased interest in developing drugs that interfere with DNA repair, which could sensitize cancer cells to conventional therapy.
This validation qHTS assay pertains to human BLM, which is important in resolving abnormal DNA structures formed during replication or homologous recombination. Shutting down the expression of BLM leads to chromosomal instability and higher radiation sensitivity in cultured cells.
The validation assay was a fluorescence quenching based kinetic qHTS for BLM Helicase DNA unwinding. The activity was measured as ATP-dependent separation of a 20-bp DNA duplex extended by 30-nt single-stranded tails (forked duplex). The forked DNA substrate was tagged with rhodamine fluorophore (carboxytetramethyl rhodamine, TAMRA) and BHQ-2 (Black Hole Quencher 2) dark quencher. Strand separation results in an increase in the fluorescence of TAMRA (excitation 525 nm, emission 598 nm). This substrate construct operates in a red-shifted region where very few compound library members have been noted to fluoresce (PubChem AIDs 593 and 594). An additional feature of the assay is the inclusion of 2.5 ug/ml poly (dIdC), to reduce interference by compounds such as DNA intercalators, a major source of false inhibitors.
Ian Hickson, University of Oxford
Opher Gileadi, Structural Genomics Consortium, University of Oxford
Screening Center PI: Austin, C.P.
Screening Center: NIH Chemical Genomics Center [NCGC]
Three uL of reaction buffer (25 mM Tris-HCl (pH 8.0), 5 mM NaCl, 2 mM MgCl2, 1mM DTT, 0.01% Tween- 20, and 2.5 ug/ml poly(dI-dC), including enzyme (50 nM BLM), were dispensed into a 1536-well Greiner black assay plate via solenoid-valve based nanoliter dispensers. Compounds (23 nl each in columns 5-48) and control (23 nl each in column 2 as dose-response) were transferred via a Kalypsys pintool equipped with a 1536-pin array. The plates were incubated for 15 min at room temperature, and then 1 ul of substrates (200 nM DNA and 2 mM ATP, final concentrations) was added to start the reaction. The plate was transferred into a ViewLux high-throughput CCD imager where the reaction progress was measured in a discontinuous kinetic mode (two reads spaced 2 hours apart, with intermediate room temperature incubation of the covered assay plate) by using standard red-fluorescence optics (excitation filter 525 nm, emission filter 598 nm). Enzyme-free and vehicle (DMSO) controls were included for signal normalization.
Potency is read from the fitted curve at half-maximal effect.

Chain of RecQ-like DNA helicase BLM (Homo sapiens) (P54132 whole entry, looked up): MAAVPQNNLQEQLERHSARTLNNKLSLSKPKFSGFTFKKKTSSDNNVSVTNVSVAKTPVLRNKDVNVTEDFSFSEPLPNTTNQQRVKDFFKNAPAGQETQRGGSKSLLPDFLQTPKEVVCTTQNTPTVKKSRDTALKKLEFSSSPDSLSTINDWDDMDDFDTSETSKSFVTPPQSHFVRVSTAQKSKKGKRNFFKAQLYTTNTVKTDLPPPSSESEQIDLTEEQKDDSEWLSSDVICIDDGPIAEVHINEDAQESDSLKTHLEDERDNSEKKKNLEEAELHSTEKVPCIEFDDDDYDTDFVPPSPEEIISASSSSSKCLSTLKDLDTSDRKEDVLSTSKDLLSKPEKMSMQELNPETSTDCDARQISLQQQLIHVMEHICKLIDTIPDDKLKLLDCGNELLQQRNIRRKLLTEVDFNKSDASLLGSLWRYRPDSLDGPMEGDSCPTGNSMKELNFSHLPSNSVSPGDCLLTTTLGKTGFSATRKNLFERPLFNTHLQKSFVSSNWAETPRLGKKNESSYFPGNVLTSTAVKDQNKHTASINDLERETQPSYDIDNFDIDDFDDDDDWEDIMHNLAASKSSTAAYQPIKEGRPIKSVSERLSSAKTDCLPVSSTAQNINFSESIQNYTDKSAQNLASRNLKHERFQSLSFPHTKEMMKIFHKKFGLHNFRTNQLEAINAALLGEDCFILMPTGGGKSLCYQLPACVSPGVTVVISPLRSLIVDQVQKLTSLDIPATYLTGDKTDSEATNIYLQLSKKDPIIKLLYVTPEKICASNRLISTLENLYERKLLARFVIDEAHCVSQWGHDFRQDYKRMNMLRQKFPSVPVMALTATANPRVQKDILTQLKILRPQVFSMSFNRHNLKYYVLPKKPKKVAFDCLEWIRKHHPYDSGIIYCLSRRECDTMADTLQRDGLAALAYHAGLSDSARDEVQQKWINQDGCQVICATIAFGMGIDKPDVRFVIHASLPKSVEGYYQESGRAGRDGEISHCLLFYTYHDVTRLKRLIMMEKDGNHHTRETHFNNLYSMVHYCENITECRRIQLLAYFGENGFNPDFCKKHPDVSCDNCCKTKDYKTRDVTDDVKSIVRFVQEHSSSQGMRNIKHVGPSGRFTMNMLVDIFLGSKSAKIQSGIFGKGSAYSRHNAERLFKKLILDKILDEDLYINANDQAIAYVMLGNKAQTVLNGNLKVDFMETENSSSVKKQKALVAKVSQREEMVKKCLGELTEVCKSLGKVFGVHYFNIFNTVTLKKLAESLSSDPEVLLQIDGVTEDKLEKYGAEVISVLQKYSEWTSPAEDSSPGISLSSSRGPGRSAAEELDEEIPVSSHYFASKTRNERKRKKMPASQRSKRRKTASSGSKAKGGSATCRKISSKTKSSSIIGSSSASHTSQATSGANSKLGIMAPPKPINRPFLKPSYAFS

Compound	Potency
NC(=O)C1=CN(C2OC(COP(=O)(O)OP(=O)(O)OC[C@H]3O[C@@H](n4cnc5c(N)ncnc54)[C@H](OP(=O)(O)O)[C@H]3O)C(O)C2O)C=CC1 (some centres not stated)	inactive
N[C@H](Cc1ccc(O)c(O)c1)C(=O)O	28.2 µM (active)
OC[C@H]1O[C@@H](n2cnc3c(Nc4ccccc4)ncnc32)[C@H](O)[C@H]1O	inactive
CN1CCc2cc(Cl)c(O)cc2C(c2ccccc2)C1 (configuration not stated)	inactive
OC[C@H]1O[C@@H](n2cnc3c(NCCc4ccccc4)ncnc32)[C@H](O)[C@H]1O	inactive
NC(=NCCC[C@H](N)C(=O)O)NO	inactive
CC(C)CN(C)c1nc(N)c(C(=O)N=C(N)N)nc1Cl	inactive
CC(N)=NCCCC(N)C(=O)O (configuration not stated)	inactive
COc1cc2c(cc1OC)C(c1ccccc1)CN(C)CC2 (configuration not stated)	inactive
COc1ccc(CCNC[C@@H](O)c2ccc(O)cc2)cc1OC	inactive
N=C1Sc2ccccc2C2=NCCCN12	inactive
CCn1c(=O)c2[nH]c(-c3ccccc3)nc2n(CC)c1=O	inactive
Nc1ncnc2c1ncn2[C@@H]1O[C@H](CO)[C@H](O)[C@H]1O	inactive
CC(=O)O[C@H]1C[C@@H]2CCC3C(CC[C@@]4(C)[C@H]3C[C@H]([N+]3(C)CCCCC3)[C@@H]4OC(C)=O)[C@@]2(C)C[C@@H]1[N+]1(C)CCCCC1 (some centres not stated)	inactive
N=C(N)SCCc1cccc(CCSC(=N)N)c1	inactive
CN1C2CCC1CC(NC(=O)c1nn(C)c3ccccc13)C2 (configuration not stated)	inactive
C[C@H]1CC2[C@@H]3CCC4=CC(=O)C=C[C@]4(C)[C@@]3(F)[C@@H](O)C[C@]2(C)[C@@]1(O)C(=O)CO (some centres not stated)	inactive
CCCNC[C@H](O)COc1ccccc1C(=O)CCc1ccccc1	inactive
CN1C(=O)CCC1c1cccnc1 (configuration not stated)	inactive
N.N.N.N.N.N.N.N.N.N.N.N.N.N.O.O.[Cl-].[Cl-].[Cl-].[Cl-].[Cl-].[Cl-].[Ru].[Ru].[Ru]	12.6 µM (active)
CC(C)C1NC(=O)[C@H](CCCCN)NC(=O)[C@@H](Cc2c[nH]c3ccccc23)NC(=O)[C@H](Cc2ccc(O)cc2)NC(=O)[C@H](C)N(C)C(=O)[C@H](Cc2ccccc2)NC1=O (some centres not stated)	inactive
CCCC(=O)NCCc1c2n(c3ccc(OC)cc13)Cc1ccccc1-2	inactive
C[C@H](Cc1ccccc1)Nc1ncnc2c1ncn2[C@@H]1O[C@H](CO)[C@H](O)[C@H]1O	inactive
CCCCC#Cc1nc(N)c2ncn([C@@H]3O[C@H](C(=O)NCC)[C@@H](O)[C@H]3O)c2n1	inactive
OC[C@H]1O[C@@H](n2cnc3c(NC4CCCC4)ncnc32)[C@H](O)[C@H]1O	inactive
NCCCCNS(=O)(=O)c1cccc2c(Cl)cccc12	inactive
C[C@]12CCC(=O)C=C1CC[C@@H]1C2[C@@H](O)C[C@@]2(C)[C@H]1CC[C@]2(O)C(=O)CO (some centres not stated)	inactive
